The entries come from a sample that favours hits as a whole.
CHX counter = counter-screen hit for Shiga toxin inhibitors, cycloheximide; max response, %; AID 2314; cell reporter, cycloheximide protein synthesis inhibition counterscreen; actives 12% (n = 300,000); in the data active = max response mostly above about 13%, no sharp cut-off; inactive = mostly below about 14%; also: read at 38.3 µM for the half of the compounds with a filed dose
TbPYK inhibitor = blocks Trypanosoma brucei pyruvate kinase; Q57TT1; actives 0.12% (n = 410,000); Potency, µM (series often up to 76.8 µM), usual class: inhibitors; TbPYK enzyme, Kinase-Glo Plus ATP luminescence, 45 min; also: nearly all actives have a fitted effect of over 50% in size
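Luminescence from Kinase-Glo Plus, added after a 45-minute room-temperature reaction, served as the end-point read-out. The enzyme and substrate were preincubated with compound before ADP (130 uM final) initiated turnover. Concentration-effect curves came from normalized qHTS data.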
RE007 growth inh = less growth of the S. pombe RE007 Vpr strain; S. pombe RE007 Vpr strain, BacTiter-Glo ATP luminescence, 24 h; Potency, µM (doses to about 92.2 µM), hits mostly inhibitors; actives 0.21% (n = 360,000); active = well fitted falling curve with a large enough effect; inconclusive = small, poorly fitted or top-dose-only effect; inactive = no such curve, though single readings can be large or run the other way; also: nearly all actives have a fitted effect of over 50% in size
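Fission yeast strain RE007, carrying one chromosomally integrated HIV-1 vpr copy, was seeded at OD 0.01 in PMG+AL medium with 23 nL pinned compound. After 24 h at 30 °C and 99% humidity, viability was read by BacTiter-Glo luminescence.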
FBPA Giardia inh = inhibitors of Giardia lamblia fructose-1,6-bisphosphate aldolase | A8B2U2 | purified Giardia FBPA | Potency, µM (series often up to 59.6 µM), most hits filed as inhibitors | actives 0.71% (n = 290,000); also: nearly all actives have a fitted effect of over 55% in size
Target sequence (A8B2U2 whole entry, looked up): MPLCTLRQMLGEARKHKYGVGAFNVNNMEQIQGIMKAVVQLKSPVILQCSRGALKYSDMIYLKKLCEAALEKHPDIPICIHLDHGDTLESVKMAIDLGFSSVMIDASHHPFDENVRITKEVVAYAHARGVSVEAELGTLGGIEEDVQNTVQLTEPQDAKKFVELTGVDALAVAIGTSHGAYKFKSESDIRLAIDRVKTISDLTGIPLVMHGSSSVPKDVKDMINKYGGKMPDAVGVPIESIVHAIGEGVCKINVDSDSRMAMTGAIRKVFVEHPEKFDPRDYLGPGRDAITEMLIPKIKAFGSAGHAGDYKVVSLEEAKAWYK
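40 nM FBPA preincubated 10 min at RT with compound (up to 57.5 uM final), then substrate plus GAPDH/TPI/NAD/arsenate coupling and diaphorase/resazurin added. Fluorescence read after 20 min at RT, 525/598 nm.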
Shiga toxin inh = blocks Shiga toxin action in Vero cells. AID 2315. inhibition, % at 38.7 µM. actives 9.2% (n = 290,000). Vero cells, Shiga toxin protein synthesis inhibition reporter; in the data active = inhibition mostly above about 28%, no sharp cut-off; inactive = mostly below about 43%
LmPK inh = blocks Leishmania mexicana pyruvate kinase activity; AID 1721; purified LmPK, Kinase-Glo ATP luminescence, 1 h; actives 0.37% (n = 290,000); Potency, µM (titrated, usually from 57.5 µM), most hits filed as inhibitors
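Screened at intermediate enzyme activity to detect both inhibitors and activators: LmPK at 0.1 nM, with a 0.5 nM enzyme column as activation reference. PEP 0.5 mM, ADP 0.1 mM; ATP detected by luminescence after 1 h.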
Hits are given with their value; – = inactive; ? = inconclusive; · = no result given; [ ] = another dose, or the depositor's remark. Unless noted, calls follow the shape of the dose curve; as a rule, active = well fitted curve in the direction sought with a large enough effect; inconclusive = small, poorly fitted or top-dose-only effect, or another doubt; inactive = no such curve, though single readings can be large; an effect the other way counts as inactive or inconclusive.

SMILES	CHX counter	TbPYK inhibitor	RE007 growth inh	FBPA Giardia inh	Shiga toxin inh	LmPK inh
COc1ccc(S(=O)(=O)Nc2cccc(-c3ccc(N4CCCC4)nn3)c2)cc1F	·	–	·	·	·	·
O=C(Nc1ccccc1)C1=C[C@@H](c2ccc3c(c2)OCO3)C[C@@H](OCCCCO)O1	·	–	–	·	·	·
COc1ccccc1C(=O)NNC(=O)c1ccccc1	34	–	–	–	·	–
Cc1ccc2[nH]cc(CCNC(=O)Nc3ccccc3)c2c1	12.5	–	–	–	–	–
COc1ccc(CNC(=O)Cn2ncn3nc(-c4cccs4)cc3c2=O)cc1	·	–	·	·	·	·
CCOc1ccc(N(C(=O)CC(C)C)S(=O)(=O)c2ccc3c(c2)oc(=O)n3C)cc1	·	–	·	·	·	·
CCN(CC)c1nc(C)nc2c1cnn2CCc1ccccc1	49.2	–	–	–	172.7	–
COC(=O)[C@H](CC(C)C)NC(=O)c1ccc(NC[C@@H](N)CS)cc1-c1cccc2ccccc12	–	·	·	–	–	·
COc1ccc(CC(=O)OCC(=O)Nc2ccc(F)cc2)cc1	·	–	?	·	·	·
CC(=O)c1ccc(Nc2ncnc3c2oc2ccccc23)cc1	57	–	–	–	66	–
COc1cc(N/N=C/c2ccccc2O)ncn1	28	–	?	–	33	–
CC(C)NC(=O)N1CCCC2(CCN(C(=O)c3ccncc3)CC2)C1	·	–	·	–	·	·
O=C(c1[nH]c2ccccc2c1Sc1ccc(Cl)cc1)N1CCCCC1	·	–	·	·	·	·
O=C(CN1C(=O)COc2ccccc21)N(Cc1ccccc1)Cc1ccccn1	35	–	–	–	–	–
CC1(OC(=O)c2cnc3ccccc3n2)C(=O)C=C2C=C(c3ccsc3)OC=C2C1=O (configuration not stated)	·	·	·	–	·	·
Cc1ccc(C)c2nc3sc(C(=O)N4CCOCC4)c(N)c3cc12	27	–	–	–	58	–
Cc1nc2ccc(NC(=S)NC3CCCCC3)cc2nc1C	42	–	–	?	102	–
C/C(=N\NC(=O)c1cccc(Br)c1)c1cccc(NC(=O)c2ccc(C)o2)c1	28	–	?	–	42	–
COc1ccccc1NC(=O)c1ccccc1NC(=O)c1ccccc1	·	–	·	·	·	·
C=CCOc1ccc(CNc2nccs2)cc1OCC	–	–	–	–	–	–
CC1CCCCN1S(=O)(=O)c1ccc2c(c1)oc(=O)n2CC(=O)Nc1ccc(Cl)cc1 (configuration not stated)	·	–	·	·	·	·
CC(C)C[C@H](NC(=O)[C@H](CC(C)C)NC(=O)[C@@H](Cc1c[nH]c2ccccc12)NC(=O)[C@H](Cc1ccccc1)NC(=O)[C@@H](Cc1c[nH]c2ccccc12)NC(=O)[C@H](CCC(N)=O)NC(=O)[C@H](CCC(N)=O)NC(=O)[C@@H]1CCCN1C(=O)[C@H](CCCCN)NC(=O)[C@@H]1CCCN1C(=O)[C@@H](CCCNC(=N)N)NC(=O)[C@@H]1CCCN1C(=O)CNC(=O)[C@H](CC(C)C)NC(=O)[C@H](CC(C)C)NC(=O)[C@H](Cc1ccc(O)cc1)NC(=O)CNC(=O)[C@H](C)NC(=O)[C@H](CO)NC(=O)[C@H](CC(N)=O)NC(=O)[C@H](CC(C)C)NC(=O)[C@@H](NC(=O)[C@H](Cc1c[nH]c2ccccc12)NC(=O)CN)[C@@H](C)O)C(N)=O	–	·	·	–	–	·
Cc1ccc(S(=O)(=O)Nc2cccc(-c3ccc(N4CCCCCC4)nn3)c2)cc1	39	–	–	–	89	–
CCNC(=O)C1CCCN(Cc2ccc(OCc3ccccc3)cc2)CC1 (configuration not stated)	·	–	–[18.4 µM]	·	·	·
CCN(CC)C(=O)Cn1nnc2sc(-c3ccccc3)cc2c1=O	·	–	·	·	·	·
SMILES	CHX counter	TbPYK inhibitor	RE007 growth inh	FBPA Giardia inh	Shiga toxin inh	LmPK inh
Cn1nc(NC(=O)C2CCC2C(=O)O)c2c(F)cccc21 (configuration not stated)	–	–	–	–	–	–
CCc1ccc(OCC(=O)O/N=C(\N)c2ccncc2)c(Br)c1	46	–	–	·	85	–
O=C(c1cc(COc2ccc(F)cc2F)on1)N1CCCC(c2ccccc2)C1 (configuration not stated)	19	–	–	–	–	–
COc1ccc(/C(C)=N/Nc2cccc(C(=O)O)c2)cc1OC	104.4	–	–	–	186.5	–
CCc1ccc(-n2nc3ccc(NC(=O)c4cc5ccccc5o4)cc3n2)cc1	·	–	·	·	·	·
OCC1CCCN(C(=S)Nc2ccc(Oc3ccccc3)cc2)C1 (configuration not stated)	43	–	–	–	80	–
Cc1oc(-c2ccccc2)nc1CNS(=O)(=O)c1ccc(Cl)cc1	·	–	·	·	·	·
O=C(O)CC1=C(Nc2ccccc2)C(=O)N(c2ccccc2)C1c1ccc(F)cc1 (configuration not stated)	52	–	–	–	99	–
CC(C)(C)c1cnnn1-c1ccc(NC(=O)c2ccc(Br)o2)cc1	–	–	–	–	–	–
COc1cccc(Nc2nc3ccc(OC)cc3s2)c1	56.8	–	?	–	88.9	–
